Experimental data from PubChem BioAssay.
For part of these data: Measured potencies and affinities stand elsewhere. Calls of active or inactive are those of the source. Unless noted, no rule for the calls is given here.

tested on: not listed separately; assay: inhibition of 3D7 malaria parasite growth – strain 3D7 (AID 2306);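 also: 0% = DMSO wells and 100% = chloroquine plus artemisinin control wells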; settings: P. falciparum 3D7 erythrocytic growth, LDH absorbance, 72 h; at 2 µM; stronger effect = higher value

Growth inhibition, active:
CCOC(=O)N1CCN(CCCCCNc2cc(C)nc(/N=C(\N)Nc3ccc(Cl)cc3)n2)CC1 101%
COc1cc(CCNC(=O)Cc2ccc3ccccc3c2)ccc1OCc1ccccc1 93%
CCN(Cc1cccc2ccccc12)c1ccc2nc(N)nc(N)c2c1 100%
CCn1c(O)c(N=NC(=S)N2CCCC2)c2ccccc21 91%
CCCCC#Cc1cnc2nc(N)[nH]c(=O)c2n1 89%
NC(=NCC1CC1c1ccccc1)c1cccc(C(N)=NCC2CC2c2ccccc2)n1 (stereo not drawn) 95%
COc1ccc(Cc2c(Cl)nc3nc(N)nc(N)c3c2C)cc1 94%
CCCCc1cc(Cc2cnc(N)nc2N)cc(OC)c1OC 86%
COc1cccc2c(O)c(CNC3CCCCC3)ccc12 100%
Cc1nc(N)nc(N)c1-c1cc(Cl)c(Cl)c(Cl)c1 97%
Cc1[nH]c(C)c(-c2ccc(-c3ccc(F)cc3)cc2)c(=O)c1Cl 96%
CC(C)Cn1cc2c(ccc3nc(N)nc(N)c32)n1 97%
CCN(CC)CCNc1cc(C)nc(/N=C(\N)Nc2ccc(Cl)cc2)n1 101%
CCNC(=NCc1ccccc1)NCCCCCCNC(=NCc1ccccc1)NCC 96%
Cc1[nH]c(C)c(-c2ccc(Oc3ccc(Cl)c(Cl)c3)cc2)c(=O)c1Br 97%
Cc1ccc2ccncc2c1N 96%
CCCc1cc(Cc2cnc(N)nc2N)c2cccnc2c1OC 98%
Cn1c(=N)cc(-c2cccc(I)c2)c2c(=O)[nH]c(N)nc21 89%
CN(C)S(=O)(=O)n1ccc2c3c(N)nc(N)nc3ccc21 94%
Cc1[nH]c(C)c(-c2ccc(Oc3cc(Cl)cc(Cl)c3)cc2)c(=O)c1Br 96%
CCCCNCc1ccc(OCc2cccc(COc3ccc(CNCCCC)cc3I)c2)c(I)c1 87%
CCCCOc1c(CCNCCCCNCCc2cc(OC)c3ccccc3c2OCCCC)cc(OC)c2ccccc12 91%
c1ccc2c(NCCOCCNc3c4ccccc4nc4ccccc34)c3ccccc3nc2c1 94%
Cc1[nH]c(C)c(-c2ccc(Oc3cccc(OC(F)(F)F)c3)cc2)c(=O)c1Cl 97%
Oc1ccc2c(CNC3CCCCC3)c(O)ccc2c1CNC1CCCCC1 101%
CC(C)Cn1ccc2c3c(N)nc(N)nc3ccc21 96%
COc1cc(Cc2cnc(N)nc2N)cc(OCCCCNS(=O)(=O)C(F)(F)F)c1OC 84%
CC(=O)Oc1c(Cl)c(C)nc(C)c1-c1ccc(Oc2ccc(Cl)cc2)cc1 98%
Oc1c(CNC2CCCCC2)cc(Cl)c2ccccc12 98%
COc1ccc(-c2cnc(N)nc2N)cc1Cl 84%
Cc1c(Cc2ccc(C(C)C)cc2)cnc2nc(N)nc(N)c12 97%
Cc1nc(N)nc(N)c1-c1ccc(Br)c(Br)c1 94%
COc1cc(Cc2cnc(N)nc2N)cc(OCCCC(=O)O)c1OC 84%
Cc1[nH]c(C)c(-c2ccc(Oc3ccc(S(C)=O)cc3)cc2)c(=O)c1Br (stereo not drawn) 91%
CN1CCN(c2ccc3nc(-c4ccc5nc(-c6ccc([N+](=O)[O-])c(N)c6)[nH]c5c4)[nH]c3c2)CC1 100%
CCCc1cc2c3c(N)nc(N)nc3ccc2n1CC 96%
COc1ccc(OC)c(Cc2c(C)nc3nc(N)nc(N)c3c2C)c1 90%
CCC(C(C)C)n1ccc2c3c(N)nc(N)nc3ccc21 (stereo not drawn) 95%
C=CCn1ccc2c3c(N)nc(N)nc3ccc21 89%

molecular target: Calcium-dependent protein kinase 1 (Plasmodium falciparum (isolate 3D7)) (UniProt P62344); assay: PfCDPK1 kinase inhibitors, biochemical, TCAMS library (AID 1159585; cut-off not given, nearly all actives have IC50 up to about 0.98 µM;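 also: inhibitors leave more ATP so luminescence rises with inhibition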); settings: recombinant PfCDPK1, Kinase-Glo ATP depletion luminescence
Sequence (P62344 whole entry, looked up): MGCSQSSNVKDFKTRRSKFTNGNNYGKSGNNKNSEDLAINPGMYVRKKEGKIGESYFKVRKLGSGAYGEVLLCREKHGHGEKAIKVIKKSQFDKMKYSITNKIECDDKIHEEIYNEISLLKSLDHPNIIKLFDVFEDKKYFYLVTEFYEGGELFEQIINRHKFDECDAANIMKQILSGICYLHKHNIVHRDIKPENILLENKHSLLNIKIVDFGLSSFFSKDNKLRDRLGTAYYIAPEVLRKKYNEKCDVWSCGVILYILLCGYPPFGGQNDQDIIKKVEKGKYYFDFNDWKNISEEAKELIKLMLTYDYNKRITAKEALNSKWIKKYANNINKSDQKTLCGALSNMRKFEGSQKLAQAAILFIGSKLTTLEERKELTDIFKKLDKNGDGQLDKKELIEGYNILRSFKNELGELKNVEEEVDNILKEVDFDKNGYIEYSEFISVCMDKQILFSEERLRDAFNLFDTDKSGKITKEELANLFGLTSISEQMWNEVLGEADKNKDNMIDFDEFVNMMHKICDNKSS

outcome, inactive:
CCOC(=O)N1CCN(CCCCCNc2cc(C)nc(/N=C(\N)Nc3ccc(Cl)cc3)n2)CC1
COc1cc(CCNC(=O)Cc2ccc3ccccc3c2)ccc1OCc1ccccc1
CCN(Cc1cccc2ccccc12)c1ccc2nc(N)nc(N)c2c1
CCn1c(O)c(N=NC(=S)N2CCCC2)c2ccccc21
CCCCC#Cc1cnc2nc(N)[nH]c(=O)c2n1
NC(=NCC1CC1c1ccccc1)c1cccc(C(N)=NCC2CC2c2ccccc2)n1 (stereo not drawn)
COc1ccc(Cc2c(Cl)nc3nc(N)nc(N)c3c2C)cc1
CCCCc1cc(Cc2cnc(N)nc2N)cc(OC)c1OC
COc1cccc2c(O)c(CNC3CCCCC3)ccc12
Cc1nc(N)nc(N)c1-c1cc(Cl)c(Cl)c(Cl)c1
Cc1[nH]c(C)c(-c2ccc(-c3ccc(F)cc3)cc2)c(=O)c1Cl
CC(C)Cn1cc2c(ccc3nc(N)nc(N)c32)n1
CCN(CC)CCNc1cc(C)nc(/N=C(\N)Nc2ccc(Cl)cc2)n1
CCNC(=NCc1ccccc1)NCCCCCCNC(=NCc1ccccc1)NCC
Cc1[nH]c(C)c(-c2ccc(Oc3ccc(Cl)c(Cl)c3)cc2)c(=O)c1Br
Cc1ccc2ccncc2c1N
CCCc1cc(Cc2cnc(N)nc2N)c2cccnc2c1OC
Cn1c(=N)cc(-c2cccc(I)c2)c2c(=O)[nH]c(N)nc21
CN(C)S(=O)(=O)n1ccc2c3c(N)nc(N)nc3ccc21
Cc1[nH]c(C)c(-c2ccc(Oc3cc(Cl)cc(Cl)c3)cc2)c(=O)c1Br
CCCCNCc1ccc(OCc2cccc(COc3ccc(CNCCCC)cc3I)c2)c(I)c1
CCCCOc1c(CCNCCCCNCCc2cc(OC)c3ccccc3c2OCCCC)cc(OC)c2ccccc12
c1ccc2c(NCCOCCNc3c4ccccc4nc4ccccc34)c3ccccc3nc2c1
Cc1[nH]c(C)c(-c2ccc(Oc3cccc(OC(F)(F)F)c3)cc2)c(=O)c1Cl
Oc1ccc2c(CNC3CCCCC3)c(O)ccc2c1CNC1CCCCC1
CC(C)Cn1ccc2c3c(N)nc(N)nc3ccc21
COc1cc(Cc2cnc(N)nc2N)cc(OCCCCNS(=O)(=O)C(F)(F)F)c1OC
CC(=O)Oc1c(Cl)c(C)nc(C)c1-c1ccc(Oc2ccc(Cl)cc2)cc1
Oc1c(CNC2CCCCC2)cc(Cl)c2ccccc12
COc1ccc(-c2cnc(N)nc2N)cc1Cl
Cc1c(Cc2ccc(C(C)C)cc2)cnc2nc(N)nc(N)c12
Cc1nc(N)nc(N)c1-c1ccc(Br)c(Br)c1
COc1cc(Cc2cnc(N)nc2N)cc(OCCCC(=O)O)c1OC
Cc1[nH]c(C)c(-c2ccc(Oc3ccc(S(C)=O)cc3)cc2)c(=O)c1Br (stereo not drawn)
CN1CCN(c2ccc3nc(-c4ccc5nc(-c6ccc([N+](=O)[O-])c(N)c6)[nH]c5c4)[nH]c3c2)CC1
CCCc1cc2c3c(N)nc(N)nc3ccc2n1CC
COc1ccc(OC)c(Cc2c(C)nc3nc(N)nc(N)c3c2C)c1
CCC(C(C)C)n1ccc2c3c(N)nc(N)nc3ccc21 (stereo not drawn)
C=CCn1ccc2c3c(N)nc(N)nc3ccc21
